Only a selection was taken, and hits are over-represented in it overall.
BoNT-F LC inh = blocks Botulinum neurotoxin F light chain protease. Multiplex microsphere protease cleavage assay, flow cytometry. inhibition, % at 10 µM. 360,000 compounds, 0.22% hits. AID 588497; in the data active means inhibition above about 35%, passing the limit was not always enough; inconclusive means no clear call, values can overlap the other calls; further: plate controls were buffer without enzyme for full effect and enzyme alone for no effect
Anthrax LF inh2 = anthrax lethal factor protease inhibition | inhibition, % at 10 µM | multiplex microsphere protease cleavage assay, LF | 360,000 compounds, 0.12% hits | AID 588501; further: plate controls were buffer without enzyme for full effect and enzyme alone for no effect
Target sequence (P15917 whole entry, looked up): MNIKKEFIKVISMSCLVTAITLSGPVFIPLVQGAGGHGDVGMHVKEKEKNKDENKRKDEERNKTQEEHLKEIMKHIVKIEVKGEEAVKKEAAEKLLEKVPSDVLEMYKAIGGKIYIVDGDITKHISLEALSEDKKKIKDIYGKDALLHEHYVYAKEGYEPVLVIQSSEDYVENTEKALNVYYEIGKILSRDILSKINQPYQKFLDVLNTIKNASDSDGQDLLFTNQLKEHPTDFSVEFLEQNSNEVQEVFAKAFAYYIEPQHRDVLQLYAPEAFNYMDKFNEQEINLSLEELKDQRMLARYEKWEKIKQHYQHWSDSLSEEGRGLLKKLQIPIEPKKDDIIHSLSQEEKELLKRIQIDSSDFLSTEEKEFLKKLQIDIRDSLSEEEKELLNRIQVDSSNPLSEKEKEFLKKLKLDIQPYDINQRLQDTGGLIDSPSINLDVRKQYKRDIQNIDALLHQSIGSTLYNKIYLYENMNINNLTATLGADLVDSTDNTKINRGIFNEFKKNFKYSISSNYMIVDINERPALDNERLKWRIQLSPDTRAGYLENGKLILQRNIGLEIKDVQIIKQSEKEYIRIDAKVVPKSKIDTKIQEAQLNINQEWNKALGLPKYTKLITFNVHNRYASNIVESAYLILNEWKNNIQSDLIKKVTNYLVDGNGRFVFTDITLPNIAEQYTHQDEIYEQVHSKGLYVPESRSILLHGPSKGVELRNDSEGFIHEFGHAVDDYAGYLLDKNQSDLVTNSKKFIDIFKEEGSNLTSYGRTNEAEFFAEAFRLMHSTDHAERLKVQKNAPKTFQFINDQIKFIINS
Bead autofluor = flagged as autofluorescent in microsphere protease counterscreen; 360,000 compounds, 3.1% hits; fluorescence intensity (no concentration beside the values); compound autofluorescence counterscreen, microsphere flow cytometry; active compounds read high; in the data active means fluorescence intensity above about 16000; inconclusive means no clear call, values can overlap the other calls
BoNT A protease = BoNT A light chain protease inhibition | 360,000 compounds, 0.17% hits | inhibition, % at 10 µM | multiplex microsphere protease substrate cleavage, flow cytometry; further: plate controls were buffer without enzyme for full effect and enzyme alone for no effect
TcdB inh = TcdB glycohydrolase inhibition; TcdB glycohydrolase enzymatic assay, plate reader; inhibition, % at 9.99 µM; 350,000 compounds, 0.24% hits; AID 652162; in the data active means inhibition above about 10%
Active calls of the source: *; ? = inconclusive; nt = not tested or not shown. Unless noted, no stated cut-off is given here; in the data, active means inhibition above about 30%; inconclusive means no clear call, values can overlap the other calls; inactive means below that.

SMILES	BoNT-F LC inh	Anthrax LF inh2	Bead autofluor	BoNT A protease	TcdB inh
C[C@H]1CN([C@@H](C)CO)C(=O)c2cc(-c3ccccc3)cnc2O[C@@H]1CN(C)C	nt	nt	nt	nt	0
O=C(/C=C/c1ccccc1)NCCC1=CCCCC1	-5	2	2556	0	0
CCC(=O)N1CCN(c2ccc(NC(=O)c3ccc4c(c3)OCO4)cc2)CC1	2	0	4365	0	nt
COc1ccccc1NC(=O)Cc1noc(CSc2nnc(N)s2)n1	5	-1	2200	0	nt
Cc1ccc(-c2nn3c(C)nnc3s2)cc1NC(=O)c1ccc(-c2ccc(Cl)cc2Cl)o1	2	2	16181*	?	nt
Cc1cc(NC(=O)CSc2nnc(CNc3cccc(C(F)(F)F)c3)n2Cc2ccco2)no1	-6	-4	17703*	-3	nt
CCOc1cc2[nH]c(=S)n(CCCN(CC)CC)c(=O)c2cc1OCC	7	9	8924	0	nt
O=C(Nc1ccccc1F)c1ccco1	-16	-3	9353	-1	nt
Cc1ccc(-c2csc(NC(=O)c3cccc(C)c3)c2C(=O)O)cc1	16	-2	3901	-5	6
c1ccc(C2CC(c3ccccc3)n3ncnc3N2)cc1 (stereo unspecified)	5	0	9440	0	nt
C/C(CCC1CC(C)OC1=O)=N\NC(N)=S (stereo unspecified)	1	0	3314	0	0
C[C@H](CO)N1C[C@H](C)[C@H](CN(C)C)OCCCC[C@H](C)Oc2ccc(NC(=O)Nc3ccc4c(c3)OCO4)cc2C1=O	nt	nt	nt	nt	0
Cc1c(C(=O)N(C)C)c2cc(Cl)ccc2n1O	-1	0	1995	0	-3
Cc1ccc(NC(C#N)c2ccccc2OCc2ccccc2)cc1 (stereo unspecified)	-7	-2	23322*	?	nt
CN(C)c1ccc(NC(=O)CN2C(=O)c3ccccc3C2=O)cc1	39*	5	4403	-3	1
Cc1ccc(NC(=O)Nc2ccc(F)c(Cl)c2)cc1	-4	-13	5882	0	0
CCOC(=O)N1CCN(C(=O)/C(=C/c2cccc3ccccc23)NC(=O)c2ccc(OC)cc2)CC1	-5	-2	24028*	-2	-1
COCC(=O)Nc1ccc2c(c1)OC[C@H](C)N(C(=O)c1ccccc1F)C[C@@H](C)[C@H](OC)CN(C)C2=O	nt	nt	nt	nt	0
COc1ccc(S(=O)(=O)Nc2ccc3c(c2)C(=O)N([C@@H](C)CO)C[C@@H](C)[C@@H](CN(C)Cc2ccc4c(c2)OCO4)OCCCC[C@H](C)O3)cc1	nt	nt	nt	nt	0
Cc1ccc(N2C(=O)NC(=O)C3(Cc4ccccc4N4CCN(c5ccccc5)CC43)C2=O)cc1 (stereo unspecified)	9	-10	19868*	6	nt
CCOC(=O)c1c(C)n(O)c2ccc(Cl)cc2c1=O	0	-1	16178*	2	nt
N/C(=N\OC(=O)c1ccc(Br)cc1)c1ccccc1	-5	-2	25293*	-5	nt
Cc1cc(C)c(/C=C(\C#N)S(=O)(=O)c2ccccc2)[nH]1	-5	-9	6403	0	-1
C[C@@H]1CN([C@H](C)CO)C(=O)c2cc(NC(=O)CCC(F)(F)F)ccc2O[C@@H]1CN(C)CC1CCCCC1	nt	nt	nt	nt	0
O=C1CS/C(=N\C(=O)N2c3ccccc3Sc3ccccc32)N1	-3	1	24179*	-1	nt
SMILES	BoNT-F LC inh	Anthrax LF inh2	Bead autofluor	BoNT A protease	TcdB inh
CC(=O)N(Nc1ccccc1)c1ccccc1	35*	-6	3704	0	0
COc1ccccc1-n1c(C)nnc1SCC(=O)Nc1cc(C)cc(C)c1	0	-2	23628*	0	nt
Cc1ccc(Nc2nnc(SCc3cc(=O)n4ccsc4n3)s2)c(C)c1	-14	0	4378	0	nt
COc1cc2c(cc1OC)C(C)N(S(=O)(=O)c1ccc(C)cc1)CC2 (stereo unspecified)	-4	4	3602	0	1
Nc1nnc(COc2cccc(C(F)(F)F)c2)s1	10	-1	5746	0	nt
CC(=O)NC(Cc1ccccc1)C(=O)NC1CCN(C(=O)c2cnccn2)CC1 (stereo unspecified)	-1	-1	16732*	?	nt
O=C(NCC1CCCCC1)[C@H]1[C@H](CO)[C@H]2Cn3c(ccc(-c4cncnc4)c3=O)[C@@H]1N2	nt	nt	nt	nt	0
O=C(NCc1ccccc1)c1cc(=O)nc2sc(-c3ccccc3)nn12	0	1	23048*	-2	nt
CCOC(=O)N1CCN(C(=O)CSc2ccccc2)CC1	-4	-1	23877*	-1	nt
O=C(c1cc(C2CC2)nc2ccc(Br)cc12)N1N=C(C(F)F)CC1(O)C(F)F (stereo unspecified)	-1	-2	22047*	2	nt
COc1ccc(C2C(=O)N(CCc3ccccc3)CC(=O)N2C2CCCC2)cc1 (stereo unspecified)	0	-1	23925*	-2	nt
CC1Cc2ccccc2N1C(=O)CSc1nnc(-c2ccc(S(=O)(=O)N3CCCC3)cc2)o1 (stereo unspecified)	-4	-1	20428*	?	nt

Source: PubChem (several laboratories)
